PubChem BioAssay (NCI)
About 83,000 compounds went through this panel and 20% of them were active in at least one assay; those are over-represented in the sample as a whole.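 Results are percent growth after 48 hours of single-concentration exposure. 100 means growth as in untreated cells, lower positive values show inhibition; negative values down to -100 show cell death.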 Active and inactive are the calls of the source. How the source made its calls: active means growth percent below 10; inactive means the rest.

How the values were obtained:
Assay in all cases: NCI-60 one-dose screen, 48 h (100 = growth as untreated, 0 = no growth, -100 = all killed)
Conditions in all cases: 10 µM
[1] = system: HT29 colon
[2] = system: SNB-75 CNS
[3] = system: SNB-19 CNS
[4] = system: U251 CNS
[5] = system: PC-3 prostate
[6] = system: SK-MEL-5 melanoma
[7] = system: UACC-62 melanoma
[8] = system: LOX IMVI melanoma
[9] = system: SK-MEL-28 melanoma
[10] = system: SK-MEL-2 melanoma

Measured: growth

CC(=O)CSC(C)=O
inactive: [1] 105% | [2] 84.3% | [3] 100% | [4] 98% | [5] 86.6% | [6] 98.9% | [7] 107% | [8] 101% | [9] 95.6% | [10] 116%

COc1cccc(NC(=O)c2sc3nc4c(cc3c2N)C(O)CCC4)c1 (stereo not given)
active: [1] 4.69%
inactive: [2] 44.6% | [3] 49.5% | [4] 10.6% | [5] 25.4% | [6] 25.1% | [7] 48.9% | [8] 25.8% | [9] 56% | [10] 49.5%

O=C1C(c2ccccc2)C2C=CC(C2)N1O (stereo not given)
inactive: [1] 97.9% | [2] 107% | [3] 106% | [4] 109% | [5] 98.2% | [6] 106% | [7] 101% | [8] 99.6% | [9] 118% | [10] 103%

O=C(CCCCC[P+](c1ccccc1)(c1ccccc1)c1ccccc1)NC(COC(=O)C(Cl)Cl)(COC(=O)C(Cl)Cl)COC(=O)C(Cl)Cl
inactive: [1] 96.6% | [2] 103% | [3] 98.3% | [4] 97.1% | [5] 90.5% | [6] 92.4% | [7] 98% | [8] 102% | [9] 108% | [10] 100%

CC(=O)/C(=C/c1ccccc1)C(=O)CC(C)C
active: [8] -23%
inactive: [1] 74.4% | [2] 91.4% | [3] 106% | [4] 63.6% | [5] 83.7% | [6] 88.1% | [7] 92.4% | [9] 95.6% | [10] 109%

COc1ccc2nc3cc(Cl)ccc3c(NCCNCC(C)O)c2c1 (stereo not given)
inactive: [2] 63.7% | [3] 34% | [5] 28.1% | [6] 81% | [7] 54.1% | [8] 14.5% | [9] 54.7% | [10] 31.1%
active: [1] -37.7% | [4] -8.32%

CS(=O)(=O)Nc1ccc(Nc2c3ccccc3nc3cc(N)ccc23)cc1
active: [4] 3.29% | [6] 5.37%
inactive: [1] 55.9% | [2] 38.8% | [3] 22.2% | [5] 51.3% | [7] 40.2% | [8] 23.4% | [9] 42.3% | [10] 25.1%

C#Cc1ccc(-n2c(/C=C/c3ccc(C(F)(F)F)cc3)nc3ncccc3c2=O)cc1
active: [1] 0.334% | [6] -73.6% | [8] -18% | [10] -37.1%
inactive: [2] 25.7% | [3] 68% | [4] 39.2% | [5] 29.4% | [7] 17% | [9] 33.3%

COC(=O)C(C(C[N+](=O)[O-])c1ccccc1)=P(c1ccccc1)(c1ccccc1)c1ccccc1 (stereo not given)
inactive: [1] 67.7% | [2] 85.3% | [3] 98.4% | [4] 88.3% | [5] 85.4% | [6] 98.5% | [7] 90% | [8] 58.1% | [9] 109% | [10] 89.4%

COc1ccc(S(=O)(=O)Nc2c(/C=C\c3cc(OC)c(OC)c(OC)c3)ccc(OC)c2O)cc1
active: [4] 6.01% | [6] -17% | [10] 3.84%
inactive: [1] 11.7% | [2] 31.3% | [3] 48.5% | [5] 30.5% | [7] 38.6% | [8] 15.5% | [9] 58.2%

COc1ccc(-c2cc(/C=C/C(=O)c3cc(OC)c(OC)c(OC)c3)[nH]n2)cc1OC
active: [1] -53.9% | [4] -77.6% | [8] -79% | [9] -66.8%
inactive: [2] 17.8% | [3] 25.5% | [5] 24.7% | [6] 27.4% | [7] 50.8% | [10] 69.9%

N=C(N)c1ccc(-c2ccc(-c3cccs3)s2)s1
active: [1] -79.5% | [2] -31.7% | [3] -13.4% | [4] -85.9% | [5] 5.1% | [6] -9.08% | [7] -90.7% | [8] -75.7% | [9] -94.7% | [10] -0.961%

Cc1cc(=O)n2nnc3c4ccccc4ccc3n12
inactive: [1] 85.4% | [2] 102% | [3] 94.9% | [4] 97% | [5] 62.5% | [6] 88.5% | [7] 79.9% | [8] 89.3% | [9] 98.2% | [10] 113%

COc1cc(NC(=O)CCSc2nc3ccc(C)cc3c(=O)n2Cc2ccccc2)cc(OC)c1OC
active: [2] -13.9%
inactive: [1] 78.9% | [3] 73.3% | [4] 44.3% | [5] 83% | [6] 90.6% | [7] 85% | [8] 71.6% | [9] 74% | [10] 52.6%

Cc1ccc(N=Nc2c(N)nc(N)[nH]c2=O)cc1C
inactive: [1] 93% | [2] 104% | [3] 110% | [4] 103% | [5] 95.7% | [6] 101% | [7] 109% | [8] 96% | [9] 115% | [10] 100%

Fc1cc(C(F)(F)F)ccc1-c1cncnc1NC1CCCCCC1
inactive: [1] 110% | [2] 80.3% | [3] 94.2% | [4] 79.9% | [5] 87.1% | [6] 92.2% | [7] 78.9% | [8] 98.3% | [9] 111% | [10] 98.8%

COc1ccc(Cl)cc1C(=O)Nc1nc2ccc(Cl)cc2s1
inactive: [1] 109% | [2] 74.3% | [3] 103% | [4] 87.3% | [5] 84.4% | [6] 92.8% | [7] 91.5% | [8] 81.2% | [9] 105% | [10] 104%

CCOC(=O)CNC(=O)CCCCSc1ncnc2nc[nH]c12
inactive: [1] 103% | [2] 95.3% | [3] 109% | [4] 106% | [5] 91% | [6] 93.4% | [7] 94.9% | [8] 102% | [9] 110% | [10] 97.6%

O=C1/C(=C\c2ccc(Cl)cc2)CN(C(=O)c2ccccc2)C/C1=C\c1ccc(Cl)cc1
active: [1] -84.9% | [4] -74% | [8] -51.8%
inactive: [2] 51.4% | [3] 68.2% | [5] 25.8% | [6] 66.8% | [7] 34.6% | [9] 59.7% | [10] 87.1%

Cc1[nH]nc2c1C(c1cnn(C)c1)C(C#N)=C(N)O2 (stereo not given)
inactive: [1] 114% | [2] 73.6% | [3] 98.2% | [4] 102% | [5] 91.2% | [6] 105% | [7] 111% | [8] 94.9% | [9] 110% | [10] 93.8%

Cc1ccc(C(=O)N2C/C(=C/c3ccc(F)cc3)C(=O)/C(=C/c3ccc(F)cc3)C2)cc1
inactive: [1] 74.1% | [2] 59.7% | [3] 97.8% | [4] 88.9% | [5] 85.2% | [6] 94.6% | [7] 86.3% | [8] 54.5% | [9] 105% | [10] 84%

NC1(C(=O)O)CSSC1
inactive: [1] 90.7% | [2] 40.8% | [3] 36.4% | [4] 15.1% | [5] 79.1% | [6] 69.9% | [7] 97.4% | [8] 32.2% | [9] 34.8% | [10] 111%

O=C1c2ccc3c4c(ccc(c24)C(=O)N1CCNCc1ccccc1)C(=O)N(CCNCc1ccccc1)C3=O
inactive: [2] 105% | [5] 28.3% | [10] 119%
active: [1] -16.5% | [3] 8.03% | [4] -46.3% | [6] -97.9% | [7] -31.6% | [8] -47.9% | [9] 6%

N#CSCC1CC(O)(c2ccccc2)CC(c2ccc(Cl)cc2)O1 (stereo not given)
inactive: [2] 49.2% | [3] 81.5% | [4] 55.2% | [5] 29.4% | [6] 68.3% | [7] 56.5% | [8] 13.1% | [9] 72.1% | [10] 40.5%
active: [1] 3.59%

Cc1ccc(NC(=O)Nc2c(Cl)cccc2Cl)cn1
inactive: [1] 130% | [2] 92.1% | [3] 102% | [4] 89.8% | [5] 83.8% | [6] 87.1% | [7] 78.7% | [8] 101% | [9] 130% | [10] 91.4%

Nc1nc(N)c2c(ccc3nccc32)[nH]1
inactive: [1] 27% | [2] 79.2% | [3] 62.4% | [4] 36% | [6] 41.2% | [7] 47.2% | [8] 23% | [9] 83.4% | [10] 57.6%
active: [5] 7.39%

O=C(Nc1ccc(Cl)c(Cl)c1)Nc1c(Oc2ccc(Cl)c(Cl)c2)ccc(Cl)c1S(=O)(=O)O
inactive: [3] 48.3% | [4] 22.1% | [5] 19.6% | [7] 31.6% | [8] 33.8% | [9] 54.8%
active: [1] 4.55% | [2] -11.6% | [6] 7.15% | [10] -1.82%
